# Only some compounds are listed: those with a hit (about 3.6% of all), similar ones and a draw of the others.
# BoNT-F LC inh: BoNT F light chain protease inhibition. Multiplex microsphere protease cleavage assay, flow cytometry. inhibition, % at 10 µM. 360,000 tested, 0.22% active. AID 588497; in the data active = inhibition above about 35%, passing the limit was not always enough; inconclusive = no clear call, values can overlap the other calls; also: plate controls were buffer without enzyme for full effect and enzyme alone for no effect
# Bead autofluor: counter-screen for toxin protease inhibitors: compound fluorescence; compound autofluorescence counterscreen, microsphere flow cytometry; active compounds read high; fluorescence intensity (test concentration not listed); 360,000 tested, 3.1% active; AID 624483; in the data active = fluorescence intensity above about 16000; inconclusive = no clear call, values can overlap the other calls
# Anthrax LF prot: inhibitors of Bacillus anthracis lethal factor protease. P15917. multiplex microsphere protease cleavage assay, LF. inhibition, % at 10 µM. 360,000 tested, 0.12% active. AID 588501; also: plate controls were buffer without enzyme for full effect and enzyme alone for no effect
# Target sequence (P15917 whole entry, looked up): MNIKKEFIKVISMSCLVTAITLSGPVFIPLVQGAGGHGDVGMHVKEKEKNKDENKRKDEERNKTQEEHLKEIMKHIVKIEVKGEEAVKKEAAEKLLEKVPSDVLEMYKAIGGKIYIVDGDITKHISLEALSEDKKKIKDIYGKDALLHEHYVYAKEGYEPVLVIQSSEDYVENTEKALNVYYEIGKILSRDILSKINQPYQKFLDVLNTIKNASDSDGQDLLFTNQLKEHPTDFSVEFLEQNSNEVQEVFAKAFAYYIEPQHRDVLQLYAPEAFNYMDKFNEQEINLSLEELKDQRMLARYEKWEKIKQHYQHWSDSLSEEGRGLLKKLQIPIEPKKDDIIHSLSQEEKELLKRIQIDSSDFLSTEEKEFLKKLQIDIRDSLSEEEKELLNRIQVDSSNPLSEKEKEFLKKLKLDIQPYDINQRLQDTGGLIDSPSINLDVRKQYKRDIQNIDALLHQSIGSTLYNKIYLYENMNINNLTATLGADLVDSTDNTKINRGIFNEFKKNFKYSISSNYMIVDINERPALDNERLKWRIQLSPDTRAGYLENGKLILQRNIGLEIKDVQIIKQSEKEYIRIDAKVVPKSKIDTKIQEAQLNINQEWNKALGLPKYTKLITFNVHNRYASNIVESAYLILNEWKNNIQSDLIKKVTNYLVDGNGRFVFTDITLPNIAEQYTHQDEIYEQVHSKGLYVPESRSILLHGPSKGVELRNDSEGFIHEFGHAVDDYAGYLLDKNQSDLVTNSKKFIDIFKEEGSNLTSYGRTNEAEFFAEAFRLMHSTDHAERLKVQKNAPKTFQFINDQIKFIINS
# BoNT A protease: BoNT A light chain protease inhibition | multiplex microsphere protease substrate cleavage, flow cytometry | inhibition, % at 10 µM | 360,000 tested, 0.17% active; also: plate controls were buffer without enzyme for full effect and enzyme alone for no effect
# MazEF act: activators of E. coli MazEF toxin-antitoxin RNase | FAM/BHQ RNA-DNA oligo cleavage fluorescence, 5 h | activation, % at 20 µM | 350,000 tested, 0.32% active | AID 504720; in the data active = activation above about 50%
# * = called active by the depositor; ? = inconclusive; . = no result shown. Rule as the data show it, unless noted: active = inhibition above about 30%; inconclusive = no clear call, values can overlap the other calls; inactive = below that.
SMILES,BoNT-F LC inh,Bead autofluor,Anthrax LF prot,BoNT A protease,MazEF act
CC1(C)Cc2ccccc2-c2nnc(-c3ccc(O)cc3)n21,6,9812,-2,-2,4
O=C(/C=C/NCc1cccnc1)c1ccc(-c2ccccc2)cc1,8,4204,-4,-2,-8
COc1cc(C(=O)N(Cc2ccc(F)cc2)C2CCS(=O)(=O)C2)cc(OC)c1OC (stereo not given),-2,17106*,2,-2,5
O=C(C1CCC(C(=O)N2CCc3ccccc32)CC1)N1CCc2ccccc21 (stereo not given),-4,2801,2,-1,-3
OCc1ccccc1-c1cnc2cccnn12,-2,3583,2,0,.
O=C(OC1CCN(c2ncc(C(F)(F)F)cc2Cl)CC1)c1ccc(Cl)cc1,-3,24209*,-2,0,1
O=C(OCc1ccccc1)N1CCC2CC1c1cc(/C=C/CCCSc3ncccn3)ccc12 (stereo not given),-3,3033,-12,0,-3
Cc1ccc([N+](=O)[O-])cc1N=C(c1ccc([N+](=O)[O-])cc1)N1CCOCC1,-9,2108,0,-1,7
COc1ccc2c(c1)CCc1c(C(=O)NCCN3CCOCC3)noc1-2,-7,10269,-2,0,1
CC1(C)CC(=O)c2c(oc3cc(O)c(O)cc23)C1,-3,17024*,-1,-2,2
Clc1ccccc1Cn1nnc2c(N3CCCC3)ncnc21,-2,23668*,-2,-1,0
NC(=O)CSc1nnc(-c2ccc(S(=O)(=O)N3CCCC3)cc2)n1Cc1ccco1,3,19668*,0,4,-4
Cc1ccnc(SCC(=O)N2CCN(c3cccc(Cl)c3)CC2)n1,3,9779,-6,0,4
O=C(c1ccccc1F)c1cn(Cc2ccccc2)c2ccccc12,0,22262*,-2,0,-7
COc1ccccc1NC(=O)Cc1csc(NC(=S)Nc2ccccc2)n1,-5,20382*,1,-2,3
Cc1nn(C)cc1/C=C/C(=O)c1ccccc1,-2,16636*,-4,-1,-15
CC1=C(C(=O)N2CCC3(CC2)OCCO3)C2(CCC(C)CC2)OC1=O (stereo not given),1,21647*,-1,?,-7
COc1ccc2nc(C)cc(SCC(=O)N/N=C/c3cccc4ccccc34)c2c1,-2,19063*,-1,1,55*
C=CCNC(=O)C1CC(=O)N(c2ccc(OCC(=O)Nc3c(C)cccc3C)cc2)C1 (stereo not given),-3,3794,6,-1,9
CC(C)CNC(=O)C(=O)NC1CCCC1,-6,3146,-3,0,8
CC1CCN(C(=O)C(=O)c2cn(CC(=O)N3CCCCCC3)c3ccccc23)CC1,8,6694,38*,37*,-3
CCOC(=O)CSc1ncc(OC)c(Sc2ccc(OC)cc2)n1,1,20771*,0,0,0
O=c1[nH]c(-c2ccc(F)cc2)nc2c1sc(=S)n2-c1ccccc1,-8,2682,0,-1,-4
CCCc1cc(=O)oc2cc(C)cc(OC(C)C(=O)NCCN3CCOCC3)c12 (stereo not given),-2,5810,-1,0,-9
Cc1ccc(C(=O)/C=C/c2cn(CN3CCN(C)CC3)c3ccccc23)cc1,-2,22519*,1,1,6
SMILES,BoNT-F LC inh,Bead autofluor,Anthrax LF prot,BoNT A protease,MazEF act
CN1CCN(S(=O)(=O)c2cccc(C(=O)Nc3nc(-c4ccccc4)cs3)c2)CC1,-2,23294*,-10,-1,-2
CCCn1c(SCC(=O)Nc2nc(-c3ccc(OC)cc3)cs2)nc2c1c(=O)n(C)c(=O)n2C,-7,2186,-2,0,193*
COc1ccccc1-c1csc(C(O)c2ccc(F)cc2)n1 (stereo not given),2,3885,-2,0,.
Cc1ccc2nc3sc(C(=O)NCc4ccco4)c(N)c3cc2c1,-3,2999,-1,1,82*
Cc1ccnc(N/C=C(\C#N)c2nc(-c3cccc(Br)c3)cs2)c1,39*,8599,39*,56*,-217
COc1ccc(-c2cc(C(=O)NC3CCCC3)no2)cc1,14,5791,-1,3,6
CC(C(=O)O)n1cc(C#N)c(=O)[nH]c1=O (stereo not given),-7,3733,2,0,6
Cc1ccc(OCC(=O)NNC(=O)CSc2ncc(C#N)c(N)n2)cc1,-4,2536,-3,0,-6
C=CCC(NCc1ccccc1)c1ccccc1 (stereo not given),2,2142,-2,1,2

# Bioassay records: PubChem BioAssay, several laboratories
